According to PubChem BioAssay (Tox21):
Records with an inconclusive call do not appear. Calls of active or inactive are those of the source. Unless noted, calls come from the whole dose curve.

How the values were obtained:
[1] = Nuclear factor erythroid 2-related factor 2/antioxidant responsive element (Nrf2/ARE) small molecule agonists: qHTS cell viability counter screen in human keratinocytes (AID 1919968; active = well fitted curve in the direction sought with a large enough effect in the repeat runs; an effect the other way counts as inactive or inconclusive; note: nearly all actives have a fitted effect of over 55% in size)
How it was run: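 After a 5 h attachment period, ARE-reporter keratinocytes were dosed with compounds in DMSO and then cultured 23 h at 37 C. Cell viability came from CellTiter-Fluor signal read after a further 1 h.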

[2] = Nuclear factor erythroid 2-related factor 2/antioxidant responsive element (Nrf2/ARE) small molecule agonists: luciferase reporter gene qHTS assay in human keratinocytes (AID 1919969); note: nearly all actives have a fitted effect of over 35% in size
[3] = target: Gonadotropin-releasing hormone receptor (Homo sapiens) (UniProt P30968); experiment: Human gonadotropin-releasing hormone receptor (GnRHR) small molecule agonists, calcium flux assay in GnRHR-HEK293 cells (AID 1920063); note: nearly all actives have a fitted effect of over 35% in size
How it was run: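 We seeded human GnRHR-expressing HEK293 cells for 18 hours, loaded them with calcium dye for an hour at 37 C, added test compounds, and recorded fluorescence intensity kinetically for three minutes.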

[4] = target: KiSS-1 receptor (Homo sapiens) (UniProt Q969F8); experiment: Human kisspeptin (KISS1R) small molecule agonists, calcium flux assay in KISS1R-HEK293 cells (AID 1920064; active = well fitted curve in the direction sought with a large enough effect in the repeat runs; an effect the other way counts as inactive or inconclusive)
How it was run: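 Kinetic calcium assay, 1 s sampling over 3 min at Ex/Em 480/540, in HEK293 cells engineered with human KISS1R; compounds delivered in DMSO after 1 h dye loading.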

[5] = G protein-coupled receptor (GPCR) small molecule agonists, calcium flux assay: HEK293 wild type cell line counter screen (AID 1920065)
How it was run: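 Calcium-sensitive dye, loaded 1 h at 37 C into cells cultured 18 h, reports compound-evoked calcium release as fluorescence (Ex/Em 480/540), measured over 3 min. Agonist mode; 15-point titrations, triplicate.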

[6] = p53 small molecule agonists, cell-based qHTS assay with human liver microsomes (AID 1963577);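 note: p53 response element beta-lactamase reporter cells with liver microsomes plus NADPH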
How it was run: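 Compounds act here after metabolic activation: human liver microsomes and NADPH, both at 0.5 mg/mL final, were co-added to p53RE-bla cells. Incubation ran 16 h at 37 C, followed by LiveBLAzer detection.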

[7] = p53 small molecule agonists, cell-based qHTS assay with rat liver microsomes (AID 1963578)
How it was run: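 Read-out is beta-lactamase reporter fluorescence (LiveBLAzer, 2 h, room temperature, dark) in p53RE-bla cells treated 16 h at 37 C with compound, rat liver microsomes and NADPH, both 0.5 mg/mL final.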

[8] = p53 small molecule agonists, cell-based qHTS assay: qHTS cell viability counter screen (AID 1963581); note: nearly all actives have a fitted effect of over 45% in size
How it was run: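 Following 5 h attachment, HCT-116 p53RE-bla cells took up compound for 16 h at 37 C; the reporter was read with B/G FRET substrate (2 h RT), and viability then via CellTiter-Glo ATP luminescence.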

[9] = target: 5-hydroxytryptamine receptor 2A (Homo sapiens) (UniProt P28223); experiment: 5-hydroxytryptamine receptor 2A (HTR2A) small molecule antagonists, cell-based qHTS assay (AID 1963586); note: nearly all actives have a fitted effect of over 45% in size
How it was run: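 Antagonist-mode intracellular calcium assay: DOI (4 nM) added after 5 min compound pre-incubation at room temperature to dye-loaded HTR2A-CHO cells. Fluorescence followed for 3 min, sampled every second.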

[10] = target: Muscarinic acetylcholine receptor M1 (Homo sapiens) (UniProt P11229); experiment: Cholinergic receptor muscarinic 1 (CHRM1) small molecule antagonists, cell-based qHTS assay (AID 1963588); note: nearly all actives have a fitted effect of over 40% in size
How it was run: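 CHRM1-CHO calcium-flux assay, antagonist mode. Cells were seeded 18 h, dye-loaded 1 h at 37 C and given compound for 5 min at RT, then acetylcholine was added at 50nM. FDSS fluorescence was read 3 min; 15 concentrations, three runs.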

[11] = target: Muscarinic acetylcholine receptor M1 (Homo sapiens) (UniProt P11229); experiment: Cholinergic receptor muscarinic 1 (CHRM1) small molecule agonists, cell-based qHTS assay (AID 1963589); note: nearly all actives have a fitted effect of over 35% in size
How it was run: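 Measures agonist-induced intracellular calcium rise. Stable human CHRM1 CHO line, 1 h dye load at 37 C, compounds from DMSO, kinetic fluorescence read.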

[12] = cAMP Responsive Elements (CRE) small molecule agonists, cell-based qHTS assay (AID 1963590)
How it was run: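 A CRE-responsive beta-lactamase reporter in HEK 293T cells was used. Treatment ran 3 h at 37 C; detection used LiveBLAzer B/G FRET substrate for 2 h at room temperature.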

[13] = cAMP Responsive Elements (CRE) small molecule antagonists, cell-based qHTS assay (AID 1963591; active = well fitted inhibition curve with a large enough effect in the signal ratio in the repeat runs, not every such curve was filed as active; the % refers to the signal ratio)
How it was run: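 HEK293T cells carrying a CRE-driven beta-lactamase reporter receive compound and NKH477 (0.25 uM final) for 3 h. Fluorescence from LiveBLAzer B/G FRET substrate is read after 2 h at room temperature.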

[14] = target: Beta-2 adrenergic receptor (Homo sapiens) (UniProt P07550); experiment: Adrenergic beta2 receptor (ADRB2) small molecule antagonists, cell-based qHTS assay (AID 1963592); note: series mostly up to about 92 µM; nearly all actives have a fitted effect of over 50% in size
How it was run: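 Cells (CHO, stable ADRB2 overexpression) incubated 18-20hr at 37C; compounds added from DMSO; agonist mix (1nM isoproterenol, 100uM IBMX, 25uM Ro-20-1724) added; 0.5hr RT; d2-cAMP and anti-cAMP-cryptate added; 1hr RT; 665/615 nm read.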

[15] = target: Beta-2 adrenergic receptor (Homo sapiens) (UniProt P07550); experiment: Adrenergic beta2 receptor (ADRB2) small molecule agonists, cell-based qHTS assay (AID 1963593);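 note: CHO cells stably overexpressing human ADRB2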
How it was run: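 CHO cells stably over-expressing ADRB2 were plated overnight at 37C, then dosed with compounds plus a stimulation mix containing 100uM IBMX and 25uM Ro-20-1724 for 0.5hr at room temperature. cAMP was measured by HTRF competition, 1hr.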

[16] = target: D(2) dopamine receptor (Homo sapiens) (UniProt P14416); experiment: Dopamine D2 receptor (DRD2) small molecule agonists, cell-based qHTS assay (AID 1963594); note: nearly all actives have a fitted effect of over 35% in size
How it was run: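 HEK293 cells stably expressing human DRD2, pre-treated with PDE inhibitor Ro20-1724 (0.1 mM final) and compound 10 min at room temperature, then stimulated with NKH477 (200nM […]) for 30 min. cAMP read by HTRF (665/620 nm).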

[17] = target: D(2) dopamine receptor (Homo sapiens) (UniProt P14416); experiment: Dopamine D2 receptor (DRD2) small molecule antagonists, cell-based qHTS assay (AID 1963595; active = well fitted inhibition curve with a large enough effect in the signal ratio in the repeat runs, with a control signal flat; the % refers to the signal ratio)
How it was run: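 Readout: HTRF cAMP, cAMP-d2 competing with cellular cAMP for anti-cAMP cryptate, read after 1 h. Cells: DRD2-HEK293. Conditions: 0.1 mM Ro20-1724, 12 nM quinpirole, 200 nM NKH477, 30 min RT.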

[18] = target: 5-hydroxytryptamine receptor 2A (Homo sapiens) (UniProt P28223); experiment: 5-hydroxytryptamine receptor 2A (HTR2A) small molecule agonists, cell-based qHTS assay (AID 1963587); note: nearly all actives have a fitted effect of over 30% in size
How it was run: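 CHO cells stably expressing human HTR2A, plated 18 h, loaded with calcium dye 1 h at 37 C. Agonist mode: compounds added and intracellular calcium fluorescence recorded kinetically for 2 min at 1 sec intervals.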

[19] = p53 small molecule agonists, cell-based qHTS assay (AID 1963582; active = well fitted activation curve with a large enough effect in the signal ratio in the repeat runs, not every such curve was filed as active; the % refers to the signal ratio)
How it was run: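 In this cell-based concentration-response screen, a p53 response element drives beta-lactamase; cells received DMSO-borne compounds after 5 h culture and were incubated a further 16 h before FRET substrate development.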

[20] = p53 small molecule agonists, cell-based qHTS assay with rat liver microsomes: qHTS cell viability counter screen (AID 1963580); note: nearly all actives have a fitted effect of over 45% in size
How it was run: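 p53RE-bla HCT-116 cells were exposed 16 h at 37 C to compounds with rat liver microsomes (0.5 mg/mL) and NADPH (0.5 mg/mL). Viability was measured in the same wells as ATP content by CellTiter-Glo luminescence.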

Measured: Potency

Chain of Beta-2 adrenergic receptor (Homo sapiens) (P07550 whole entry, looked up): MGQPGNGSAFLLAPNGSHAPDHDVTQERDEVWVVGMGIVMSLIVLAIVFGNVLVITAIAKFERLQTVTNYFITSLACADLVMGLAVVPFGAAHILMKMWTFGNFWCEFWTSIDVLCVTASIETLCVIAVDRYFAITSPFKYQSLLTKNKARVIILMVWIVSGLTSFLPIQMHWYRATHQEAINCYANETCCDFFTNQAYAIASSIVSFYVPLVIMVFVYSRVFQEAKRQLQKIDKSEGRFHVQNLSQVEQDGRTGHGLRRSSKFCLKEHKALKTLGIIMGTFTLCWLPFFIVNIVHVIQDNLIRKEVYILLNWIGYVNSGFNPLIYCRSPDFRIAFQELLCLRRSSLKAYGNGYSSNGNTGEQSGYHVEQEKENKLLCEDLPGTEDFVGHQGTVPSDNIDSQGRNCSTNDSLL
Chain of KiSS-1 receptor (Homo sapiens) (Q969F8 whole entry, looked up): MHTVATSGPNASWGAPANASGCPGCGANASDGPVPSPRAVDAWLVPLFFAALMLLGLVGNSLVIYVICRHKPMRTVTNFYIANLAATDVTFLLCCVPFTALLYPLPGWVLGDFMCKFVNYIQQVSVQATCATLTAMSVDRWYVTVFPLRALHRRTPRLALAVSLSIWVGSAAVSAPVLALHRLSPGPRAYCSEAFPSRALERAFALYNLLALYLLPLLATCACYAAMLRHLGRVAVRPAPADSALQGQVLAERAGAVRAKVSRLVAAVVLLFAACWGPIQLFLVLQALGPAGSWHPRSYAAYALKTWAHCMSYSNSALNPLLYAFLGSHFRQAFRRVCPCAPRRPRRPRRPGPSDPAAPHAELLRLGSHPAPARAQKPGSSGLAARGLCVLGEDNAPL
Chain of 5-hydroxytryptamine receptor 2A (Homo sapiens) (P28223 whole entry, looked up): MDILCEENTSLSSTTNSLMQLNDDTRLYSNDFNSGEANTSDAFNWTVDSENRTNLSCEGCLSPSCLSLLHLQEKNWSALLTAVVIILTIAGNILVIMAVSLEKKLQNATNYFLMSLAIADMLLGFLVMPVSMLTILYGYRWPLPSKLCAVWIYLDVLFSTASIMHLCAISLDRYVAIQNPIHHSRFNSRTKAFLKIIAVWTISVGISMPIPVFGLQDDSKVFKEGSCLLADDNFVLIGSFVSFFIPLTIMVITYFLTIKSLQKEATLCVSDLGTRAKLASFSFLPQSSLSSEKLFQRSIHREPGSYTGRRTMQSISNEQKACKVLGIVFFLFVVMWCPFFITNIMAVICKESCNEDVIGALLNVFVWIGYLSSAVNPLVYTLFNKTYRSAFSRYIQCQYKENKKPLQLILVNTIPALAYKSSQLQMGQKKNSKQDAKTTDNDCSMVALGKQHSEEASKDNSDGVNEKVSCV
Chain of Muscarinic acetylcholine receptor M1 (Homo sapiens) (P11229 whole entry, looked up): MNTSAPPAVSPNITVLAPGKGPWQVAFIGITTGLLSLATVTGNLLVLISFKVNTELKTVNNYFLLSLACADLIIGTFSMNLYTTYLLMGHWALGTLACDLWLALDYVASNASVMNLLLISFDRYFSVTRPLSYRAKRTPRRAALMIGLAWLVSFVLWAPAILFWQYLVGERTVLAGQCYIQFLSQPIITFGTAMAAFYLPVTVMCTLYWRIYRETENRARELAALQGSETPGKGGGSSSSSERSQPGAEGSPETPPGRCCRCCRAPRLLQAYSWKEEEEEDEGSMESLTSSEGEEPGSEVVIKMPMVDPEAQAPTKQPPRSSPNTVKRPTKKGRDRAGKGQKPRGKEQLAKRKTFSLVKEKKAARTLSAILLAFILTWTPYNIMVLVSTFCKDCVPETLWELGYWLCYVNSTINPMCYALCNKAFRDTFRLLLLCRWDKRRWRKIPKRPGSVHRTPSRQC
Chain of D(2) dopamine receptor (Homo sapiens) (P14416 whole entry, looked up): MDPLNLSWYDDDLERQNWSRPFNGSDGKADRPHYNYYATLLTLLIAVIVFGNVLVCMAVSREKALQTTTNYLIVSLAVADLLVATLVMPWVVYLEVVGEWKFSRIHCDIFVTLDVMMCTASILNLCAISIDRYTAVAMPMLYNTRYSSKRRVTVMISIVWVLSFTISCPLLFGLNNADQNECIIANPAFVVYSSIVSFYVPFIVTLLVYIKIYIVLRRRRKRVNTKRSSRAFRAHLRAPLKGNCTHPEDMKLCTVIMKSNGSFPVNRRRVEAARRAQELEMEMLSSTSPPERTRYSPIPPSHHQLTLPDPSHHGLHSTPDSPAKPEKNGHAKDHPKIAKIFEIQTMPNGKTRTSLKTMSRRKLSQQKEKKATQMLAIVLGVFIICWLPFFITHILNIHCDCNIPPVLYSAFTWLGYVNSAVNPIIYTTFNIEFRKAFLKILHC
Chain of Gonadotropin-releasing hormone receptor (Homo sapiens) (P30968 whole entry, looked up): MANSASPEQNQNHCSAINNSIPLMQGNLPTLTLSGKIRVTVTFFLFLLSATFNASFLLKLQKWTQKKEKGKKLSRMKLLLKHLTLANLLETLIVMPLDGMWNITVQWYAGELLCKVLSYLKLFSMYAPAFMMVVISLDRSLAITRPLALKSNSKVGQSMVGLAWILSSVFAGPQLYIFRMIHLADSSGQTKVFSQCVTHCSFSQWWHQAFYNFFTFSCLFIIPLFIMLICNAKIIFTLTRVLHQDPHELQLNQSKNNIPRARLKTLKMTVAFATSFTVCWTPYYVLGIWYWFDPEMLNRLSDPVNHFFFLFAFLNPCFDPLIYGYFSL

OCc1ccccc1O
not listed: [18] | [19] | [20]
inactive: all other assays above

CC[C@]12CCCN3CCc4c(n(c5ccccc45)[C@@](O)(C(=O)OC)C1)[C@@H]32
not listed: [8] | [14] | [19] | [20]
inactive: all other assays above

CCCCCCCCCCC
not listed: [15] | [16] | [18] | [20]
inactive: all other assays above

Cc1cc(O)c(Cl)cc1C
not listed: [11] | [15] | [20]
inactive: all other assays above

CCCCOC(=O)CCCCCCCC(=O)OCCCC
inactive: all assays above

CCOC(=O)O[C@]1(C(=O)OCCl)CC[C@H]2[C@@H]3CCC4=CC(=O)C=C[C@]4(C)[C@H]3[C@@H](O)C[C@@]21C
not listed: [12] | [14]
inactive: all other assays above

CC(=O)Nc1c(I)cc(I)c(C(=O)O)c1I
not listed: [15]
inactive: all other assays above

Nc1nnnn1-c1ccccc1
not listed: [13] | [16]
inactive: all other assays above
